PubChem BioAssay AID435000 (NMMLSC, 2010)
This is one part of the list. The source made the active and inactive calls.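 The calls were made as follows: active = fluorescence response below 15%; inactive = the rest.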

assay: DHE quenching or ROS scavenging interference in aged yeast, artefact control for yeast caloric restriction mimetic project, S. cerevisiae BY4741, flow cytometry (AID 435000); conditions: at 10 µM, hits give low values;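 also: percent of the mean fluorescence averaged over all compound wells on the plate; lower means stronger quenching of DHE signal or ROS scavenging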

Fluorescence response, inactive:
CC1CCCN(S(=O)(=O)c2ccc(C(=O)Nc3nnc(-c4ccncc4)o3)cc2)C1 (configuration not stated) 109%
COc1ccc(CCNC(=O)c2ccccc2-c2ccccc2C(=O)O)cc1OC 110%
COc1ccc(NC(C)=O)cc1NC(=O)CN1CCN(c2ccccn2)CC1 96.8%
Cc1ccc(C23CC4CC(CC(C(=O)NCC(=O)O)(C4)C2)C3)cc1 94.6%
CC(C)(C)NC(=O)COc1ccc(CNc2ccc3[nH]c(=O)[nH]c3c2)cc1 94.4%
Cc1ccc(-c2nn(C(C)(C)C)c3ncnc(N)c23)cc1 99.5%
Cc1cc2oc(C(=O)Nc3c(C)n(C)n(-c4ccccc4)c3=O)c(C)c2cc1Cl 95.3%
CC(C)NC(=O)/C(C#N)=C\c1ccc(N(C)C)c(Br)c1 92.3%
CCN(CC)C(=O)CSc1nnc(-c2cccc(OC)c2)o1 110%
O=C(O)c1ccc(F)c(S(=O)(=O)Nc2ccccc2)c1 90.9%
CSc1sc(C(=O)NNC(=O)c2ccc(Cl)cc2)c2c1C=CCC2 92.4%
NC(=S)Nc1c(Cl)cccc1Cl 97.4%
COC(=O)CNC(=O)c1ccc(OC2CCN(C(=O)C3CC3)CC2)cc1 113%
CSc1ncc(Cl)c(C(=O)Nc2cc(C)ccc2C)n1 95.1%
Cc1ccc2cccc(S(=O)(=O)N3CCN(c4ccccc4F)CC3)c2n1 104%
CCN(CC)c1ccc(NC(=O)CN2CCN(c3ccccn3)CC2)cc1 95.7%
Cc1ccc(-c2nc(CSCC(=O)NC3CCN(Cc4ccccc4)CC3)c(C)o2)cc1 94.6%
Cc1ccc(NC(=O)Cn2nc(C)c3ccccc3c2=O)c(C)c1 110%
O=C(CSc1ccc(-c2ccc(-n3cccn3)cc2)nn1)Nc1ccc([N+](=O)[O-])cc1 88.8%
Cc1cc(=O)n2[nH]c(-c3cccc(Cl)c3)cc2n1 92.6%
Cc1ccc(-c2nc(CS(=O)CC(=O)N3CCN(c4ncccn4)CC3)c(C)o2)cc1 (configuration not stated) 95.7%
O=C(Nc1ccccc1N1CCCC1)c1ccc2ccccc2c1 103%
